The results in this text go back to PubChem BioAssay (EPA / NIEHS).

“And” between values parts separate entries of the source, which are not always exact repeats. Identical values can stand only once. Results filed as inconclusive are left out. Where a structure was tested more than once in an assay, its records may differ in their call. The source made the active and inactive calls. The calls were made as follows: active = hit-call score of the fitted dose curve at least 0.9, where 1 is the maximum; inconclusive = response in the unintended direction; inactive = score below 0.9.

The target in test [1] is zebrafish Estrogen Receptor (ER1), esr1 (gene 259252) (UniProt P57717). The experiment in a line: ATG_zfER1_XSP2: Attagene TRANS-FACTORIAL Multi-Species (XSP2) HepG2 Assay for zebrafish Estrogen Receptor (ER1) (AID 2283816). The method, boiled down:
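After 24 h compound exposure, RNA from transfected HepG2 cells was reverse-transcribed and reporter transcripts resolved by capillary electrophoresis. The TRANS format reads exogenous zebrafish ER1-Gal4 chimera activity on GAL4-UAS elements; gain of signal against DMSO.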

For test [2], the target named is chicken Estrogen Receptor (ERa), ESR1 (gene 396099) (UniProt P06212). The experiment in a line: ATG_chERa_XSP2: Attagene TRANS-FACTORIAL Multi-Species (XSP2) HepG2 Assay for chicken Estrogen Receptor (ERa) (AID 2283817).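 Also: actives raise reporter signal above DMSO so AC50 reflects ER activation.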 Summed up: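 Reporter mRNA induction read by RT-PCR, fluorescent labelling and capillary electrophoresis after 24 h exposure; positive-direction fit against DMSO baseline. HepG2 cells transfected with multiplexed GAL4-UAS units including chicken ERa chimera; medium contained 3 nM 6-alpha-fluorotestosterone plus 1.5 nM norgestrel.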
Chain of chicken Estrogen Receptor (ERa), ESR1 (gene 396099) (P06212 whole entry, looked up, the tested form may be a part): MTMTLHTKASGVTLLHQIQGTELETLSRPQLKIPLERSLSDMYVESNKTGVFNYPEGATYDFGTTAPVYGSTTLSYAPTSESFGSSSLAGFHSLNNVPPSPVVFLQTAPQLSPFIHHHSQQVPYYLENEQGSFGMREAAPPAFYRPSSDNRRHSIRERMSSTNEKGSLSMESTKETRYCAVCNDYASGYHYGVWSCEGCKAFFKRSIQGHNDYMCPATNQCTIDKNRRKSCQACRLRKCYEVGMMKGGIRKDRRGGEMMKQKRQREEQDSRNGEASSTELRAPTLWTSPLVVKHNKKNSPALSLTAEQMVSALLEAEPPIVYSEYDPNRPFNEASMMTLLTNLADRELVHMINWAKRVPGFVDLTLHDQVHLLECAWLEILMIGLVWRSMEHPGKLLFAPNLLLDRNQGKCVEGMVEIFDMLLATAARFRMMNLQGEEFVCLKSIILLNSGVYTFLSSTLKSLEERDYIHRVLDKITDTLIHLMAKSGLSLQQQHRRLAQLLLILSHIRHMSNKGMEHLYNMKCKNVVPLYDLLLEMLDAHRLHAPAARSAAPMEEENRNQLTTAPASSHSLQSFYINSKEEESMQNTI

For test [3], the system named is zebrafish Estrogen Receptor (ER2a), gene 317734. Put plainly: ATG_zfER2a_XSP2: Attagene TRANS-FACTORIAL Multi-Species (XSP2) HepG2 Assay for zebrafish Estrogen Receptor (ER2a) (AID 2283818).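 Also: hits raise reporter mRNA so AC50 reflects activation of zebrafish ER2a.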 Summed up:
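Multiplexed trans-reporter readout: RT-PCR then capillary electrophoresis of reporter transcripts after 24 h compound treatment. Human HepG2 carries transfected zebrafish ER2a-Gal4 chimera; 3 nM 6-alpha-fluorotestosterone plus 1.5 nM norgestrel present. Induction scored against DMSO.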

The test system of test [4] is frog Estrogen Receptor (ER), gene 398734. The experiment in a line: ATG_frER1_XSP2: Attagene TRANS-FACTORIAL Multi-Species (XSP2) HepG2 Assay for frog Estrogen Receptor (ER) (AID 2283821).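 Also: hits raise reporter mRNA above DMSO baseline so potency means agonist or activator.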 Summed up:
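HepG2 cells transiently transfected with multiplexed GAL4-UAS reporter units expressing chimeric NR-Gal4 proteins (TRANS format) were dosed for 24 h. Reporter mRNA was quantified by RT-PCR, FAM primer extension, HpaI digestion and capillary electrophoresis; gain of signal relative to DMSO.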

Test [5] deals with zebrafish Estrogen Receptor (ER2b), gene 317733. Put plainly: ATG_zfER2b_XSP2: Attagene TRANS-FACTORIAL Multi-Species (XSP2) HepG2 Assay for zebrafish Estrogen Receptor (ER2b) (AID 2283823).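 Also: fitted upward as reporter gain over DMSO so potency reflects activation.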 As for the experimental part:
ATG_XSP2_multi-species_TRANS is a cell-based, multiplexed assay created by modifying the existing Attagene TRANS-FACTORIAL system to include a panel of nuclear receptors from some or all the following species: human (Homo sapiens), mouse (Mus musculus), frog (Xenopus laevis), zebrafish (Danio rerio), chicken (Gallus gallus), and turtle (Chrysemys picta). The ECOTOX-FACTORIAL format uses HepG2, a human liver cell line, with measurements taken at 24 hours after chemical dosing in a 24-well plate. Xsp2 included 3 nM 6-alpha-fluorotestosterone and 1.5 nM norgestrel to stimulate the androgen receptor.ATG_zfER2b_XSP2 is one of 29 assay components measured or calculated from the ATG_XSP2_multi-species_TRANS assay. It is designed to make measurements of mRNA induction, a form of inducible reporter, as detected with fluorescence intensity signals by Reverse transcription polymerase chain reaction (RT-PCR) and Capillary electrophoresis technology.The assay endpoint ATG_zfER2b_XSP2 was analyzed in the positive analysis fitting direction relative to DMSO as the negative control and baseline of activity. Using a type of inducible reporter, measures of mRNA for gain-of-signal activity can be used to understand the reporter gene at the transcription factor-level as they relate to the gene ER. Furthermore, this assay endpoint can be referred to as a primary readout, because this assay has produced multiple assay endpoints where this one serves a reporter gene function. To generalize the intended target to other relatable targets, this assay endpoint is annotated to the nuclear receptor intended target family, where the subfamily is steroidal.
Human liver HepG2 cells are transiently transfected with multiple reporter transcription units (MRTUs) in 6-well plates using FuGene 6 reagent (Roche; 3 ml FuGene/1 mg DNA). The MRTU constructs are regulated by a cis-regulating element (promoter). […] A major difference between the CIS and TRANS system is that in CIS activities of endogenous TFs are measured, whereas the TRANS assay evaluates changes in activities of exogenous, chimeric NR-Gal4 proteins. […] At the end of 24 hour incubation, total RNA was isolated using TriZol reagent (Invitrogen). The isolated RNA is then reverse-transcribed using oligo(dT) primer and Mo-MLV reverse transcriptase (Invitrogen) with DNAse I (Ambion) treatment for 30 min. […] The fragments were purified using Qiaquick PCR columns (Qiagen), analyzed on an ABI 3130xL genetic analyzer (Applied Biosystems) with peak positions identified by using a set of X-rhodamine (ROX)-labeled MapMarker1000 molecular weight standards (BioVentures). […]

Test [6] has as its target Estrogen receptor (Homo sapiens) (UniProt P03372). Put plainly: ATG_hERa_XSP2: Attagene TRANS-FACTORIAL Multi-Species (XSP2) HepG2 Assay for human Estrogen Receptor (ERa) (AID 2283827). The method, boiled down: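 Trans-activation of exogenous human ERa-Gal4 chimera read in HepG2 as reporter transcript after 24 h exposure; medium included 3 nM 6-alpha-fluorotestosterone and 1.5 nM norgestrel. Quantified by RT-PCR with capillary electrophoresis, positive-direction fitting against DMSO.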

Test [7] has as its system frog Estrogen Receptor (ER2), gene 100174814. The experiment in a line: ATG_frER2_XSP2: Attagene TRANS-FACTORIAL Multi-Species (XSP2) HepG2 Assay for frog Estrogen Receptor (ER2) (AID 2283828). Summed up: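 Read-out: reporter transcript levels by RT-PCR with 6-FAM primer extension, HpaI digestion and capillary electrophoresis, scored as induction over DMSO control. Transfected HepG2 carrying Xenopus ER2–GAL4 chimera; compounds incubated 24 h.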

For test [8], the system named is frog Androgen Receptor (AR), gene 399456. The experiment in a line: ATG_frAR_XSP2: Attagene TRANS-FACTORIAL Multi-Species (XSP2) HepG2 Assay for frog Androgen Receptor (AR) (AID 2283824).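 Also: reporter mRNA from GAL4-UAS units driven by Xenopus AR-Gal4 chimera; actives raise reporter signal above DMSO so AC50 reflects agonist-like induction.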 Summed up: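 Reporter transcript induction, read by RT-PCR with fluorescent capillary electrophoresis, in human liver HepG2 cells carrying an exogenous Xenopus AR-Gal4 fusion and GAL4-driven reporters; chemical exposure 24 hours, activity scored upward against DMSO controls.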

Test [9] relates to zebrafish Androgen Receptor (AR), gene 100005148. The experiment in a line: ATG_zfAR_XSP2: Attagene TRANS-FACTORIAL Multi-Species (XSP2) HepG2 Assay for zebrafish Androgen Receptor (AR) (AID 2283825).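 Also: hits raise reporter mRNA above DMSO so AC50 reflects agonist-type gain.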 The method, boiled down: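 After 24 h compound exposure in medium with 3 nM 6-alpha-fluorotestosterone plus 1.5 nM norgestrel, HepG2 cells carrying zebrafish AR–GAL4 reporter constructs were assessed for reporter mRNA gain by RT-PCR and capillary electrophoresis.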

Test [10] has as its system chicken Androgen Receptor (AR), gene 422165. The experiment in a line: ATG_chAR_XSP2: Attagene TRANS-FACTORIAL Multi-Species (XSP2) HepG2 Assay for chicken Androgen Receptor (AR) (AID 2283819).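 Also: hits raise reporter mRNA above DMSO so potency is for activation.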 The method, boiled down:
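Readout is reporter mRNA induction via RT-PCR/capillary electrophoresis after 24 h chemical exposure, positive direction relative to DMSO. Transiently transfected HepG2 express chimeric chicken AR–GAL4; AR stimulated by 3 nM 6-alpha-fluorotestosterone and 1.5 nM norgestrel.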

Chain of Estrogen receptor (Homo sapiens) (P03372 whole entry, looked up, the tested form may be a part): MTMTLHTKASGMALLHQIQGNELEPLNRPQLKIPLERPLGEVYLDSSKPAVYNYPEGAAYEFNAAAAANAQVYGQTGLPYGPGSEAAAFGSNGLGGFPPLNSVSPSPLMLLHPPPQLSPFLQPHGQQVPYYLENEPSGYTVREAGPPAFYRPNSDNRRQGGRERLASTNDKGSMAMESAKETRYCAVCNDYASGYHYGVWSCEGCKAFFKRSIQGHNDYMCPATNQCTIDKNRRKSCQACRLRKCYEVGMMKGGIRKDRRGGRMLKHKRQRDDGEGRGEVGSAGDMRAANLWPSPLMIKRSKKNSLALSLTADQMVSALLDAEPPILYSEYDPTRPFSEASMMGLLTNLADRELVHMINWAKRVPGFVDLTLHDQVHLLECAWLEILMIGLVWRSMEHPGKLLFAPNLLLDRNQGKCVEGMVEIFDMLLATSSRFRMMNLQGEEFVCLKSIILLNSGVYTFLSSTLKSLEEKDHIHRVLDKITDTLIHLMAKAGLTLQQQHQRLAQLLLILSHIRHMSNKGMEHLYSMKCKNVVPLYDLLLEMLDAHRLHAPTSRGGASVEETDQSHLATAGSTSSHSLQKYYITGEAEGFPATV
Chain of zebrafish Estrogen Receptor (ER1), esr1 (gene 259252) (P57717 whole entry, looked up, the tested form may be a part): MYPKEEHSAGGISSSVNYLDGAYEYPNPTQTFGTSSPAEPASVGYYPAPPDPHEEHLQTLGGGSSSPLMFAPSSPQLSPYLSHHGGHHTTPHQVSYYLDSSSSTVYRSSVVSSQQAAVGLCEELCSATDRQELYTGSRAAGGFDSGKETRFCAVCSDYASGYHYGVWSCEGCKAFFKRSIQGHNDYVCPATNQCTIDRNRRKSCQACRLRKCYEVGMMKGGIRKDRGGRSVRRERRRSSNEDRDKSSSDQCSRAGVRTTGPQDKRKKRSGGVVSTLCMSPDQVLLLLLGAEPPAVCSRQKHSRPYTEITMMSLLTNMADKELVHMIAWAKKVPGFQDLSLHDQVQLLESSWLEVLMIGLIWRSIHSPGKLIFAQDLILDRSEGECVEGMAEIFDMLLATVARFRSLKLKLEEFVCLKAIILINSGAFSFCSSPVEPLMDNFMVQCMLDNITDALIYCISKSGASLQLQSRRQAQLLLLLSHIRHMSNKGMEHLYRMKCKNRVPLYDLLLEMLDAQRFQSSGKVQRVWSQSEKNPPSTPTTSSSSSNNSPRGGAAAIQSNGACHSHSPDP

For the molecule `CC(=O)C(C)=CC1C(C)=CCCC1(C)C` (stereo not drawn), the concentration at half-maximal activity (AC50) in test [1] was 34.2 µM (active); in test [2], 19.8 µM (active) and 14 µM (active); in [3] it was 15 µM (active) and 19.8 µM (active); in test [4] it was 27.3 µM (active) and 27.2 µM (active); in test [5], 32 µM (active) and 29.8 µM (active); in test [6], 19.8 µM (active) and 21.3 µM (active). In test [7], the AC50 was 27.7 µM (active) and 14.7 µM (active). Moreover, in test [1], the molecule was classed as inactive.
Turning to `CCCc1cc(=O)[nH]c(=S)[nH]1`, the call in test [1], in [4], in test [5], in test [8], in [9] and in test [6] was inactive.
Regarding `CC(C)(C)c1cc(O)c(C(C)(C)C)cc1O`, the molecule was classed as inactive in test [1], in test [2], in test [3], in test [10], in test [4] and in [6]. Besides, in test [7], the outcome was inactive. In [5], the concentration at half-maximal activity (AC50) is 49.3 µM (active).
As to `C=CCOC(=O)c1ccccc1C(=O)OCC=C`, the call in [1], in [2], in [3], in [10], in test [4] and in test [9] was inactive. Besides, the molecule was called inactive in test [7]. Besides, the AC50 in [2] was 62.3 µM (active); in [5], 139 µM (active) and 78.9 µM (active); in test [6], 53.5 µM (active) and 100 µM (active); in test [7], 51.2 µM (active).
